Assay results from PubChem BioAssay (NCI).
The panel holds about 83,000 compounds, 20% with a hit somewhere; the sample as a whole holds those more often.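 A percent growth of 40 corresponds to 60% growth inhibition; 0 means no net growth; -100 means all cells died. Active threshold: below 10.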 The source made the active and inactive calls.

Experiments:
Experiment in all cases: NCI-60 one-dose screen, 48 h (100 = growth as untreated, 0 = no growth, -100 = all killed)
Conditions in all cases: 10 µM unless noted
HCT-15 colon = test system: HCT-15 colon
HT29 colon = test system: HT29 colon
SNB-75 CNS = test system: SNB-75 CNS
SNB-19 CNS = test system: SNB-19 CNS
U251 CNS = test system: U251 CNS
PC-3 prostate = test system: PC-3 prostate
SK-MEL-5 melanoma = test system: SK-MEL-5 melanoma
UACC-62 melanoma = test system: UACC-62 melanoma
LOX IMVI melanoma = test system: LOX IMVI melanoma
SK-MEL-28 melanoma = test system: SK-MEL-28 melanoma
SK-MEL-2 melanoma = test system: SK-MEL-2 melanoma
EKVX NSCLC = test system: EKVX NSCLC
SN12C renal = test system: SN12C renal
UO-31 renal = test system: UO-31 renal
TK-10 renal = test system: TK-10 renal
ACHN renal = test system: ACHN renal
CAKI-1 renal = test system: CAKI-1 renal
A498 renal = test system: A498 renal
CCRF-CEM leukemia = test system: CCRF-CEM leukemia
MOLT-4 leukemia = test system: MOLT-4 leukemia

Measured: growth

COc1c(F)ccc(C(=O)Nc2ccc3nc(NC(=O)C4CCCN(S(=O)(=O)c5ccc(C(C)(C)C)cc5)C4)sc3c2)c1F (stereo not given)
inactive: HCT-15 colon 63.3% | HT29 colon 55.4% | SNB-75 CNS 66.4% | SNB-19 CNS 78.2% | U251 CNS 58.8% | PC-3 prostate 45.8% | SK-MEL-5 melanoma 66.5% | UACC-62 melanoma 55.9% | LOX IMVI melanoma 43.9% | SK-MEL-28 melanoma 81.3% | SK-MEL-2 melanoma 71.3% | EKVX NSCLC 59% | SN12C renal 57% | UO-31 renal 44.3% | TK-10 renal 93.6% | ACHN renal 63.4% | CAKI-1 renal 69.3% | A498 renal 84.7% | CCRF-CEM leukemia 57.9% | MOLT-4 leukemia 29.7%

COC(=O)c1cc(C(=O)C(C)(C)C)n2c3ccccc3c3ccccc3c12
inactive: HCT-15 colon 65.6% | HT29 colon 99.4% | SNB-75 CNS 84.1% | SNB-19 CNS 109% | U251 CNS 97% | PC-3 prostate 59.2% | SK-MEL-5 melanoma 88.6% | UACC-62 melanoma 66.7% | LOX IMVI melanoma 91.1% | SK-MEL-28 melanoma 99.2% | SK-MEL-2 melanoma 93.3% | EKVX NSCLC 101% | SN12C renal 95.5% | UO-31 renal 84.7% | TK-10 renal 121% | ACHN renal 89.7% | CAKI-1 renal 60.7% | A498 renal 156% | CCRF-CEM leukemia 75.8% | MOLT-4 leukemia 67.1%

NCCCCn1c(SCCc2c[nH]c3ccccc23)nnc1-c1ccc2ccccc2n1
active: HCT-15 colon -1.2% | HT29 colon -45.3% | SNB-75 CNS 0.128% | U251 CNS -84.8% | PC-3 prostate 2.82% | SK-MEL-5 melanoma -99.4% | UACC-62 melanoma -88.5% | LOX IMVI melanoma -95.6% | SK-MEL-28 melanoma -97.4% | SK-MEL-2 melanoma -73.5% | EKVX NSCLC -0.327% | SN12C renal -14.8% | TK-10 renal -7.11% | ACHN renal -55.1% | CAKI-1 renal -9.25% | CCRF-CEM leukemia -23.3% | MOLT-4 leukemia -35.4%
inactive: SNB-19 CNS 18.6% | UO-31 renal 26.4% | A498 renal 98.5%

O=C(NN1C(=O)/C(=C/C=C/c2ccc([N+](=O)[O-])o2)SC1=S)c1ccc([N+](=O)[O-])cc1
active: HCT-15 colon -85.4% | HT29 colon -80.3% | SNB-75 CNS -91.1% | SNB-19 CNS -100% | U251 CNS -89.4% | PC-3 prostate -72.5% | SK-MEL-5 melanoma -100% | UACC-62 melanoma -99.6% | LOX IMVI melanoma -97.1% | SK-MEL-28 melanoma -99% | SK-MEL-2 melanoma -89.8% | EKVX NSCLC -97.8% | SN12C renal -99.9% | UO-31 renal -100% | TK-10 renal -98% | ACHN renal -100% | CAKI-1 renal -100% | A498 renal -95.8% | CCRF-CEM leukemia -37.2% | MOLT-4 leukemia -3.98%

Cc1cc(C(NC(=O)C2CC3(CC(Nc4cccc5c4C(=O)N(C4CCC(=O)NC4=O)C5=O)C3)C2)c2ccc3c(c2)OC(F)(F)O3)c(O)c2ncccc12 (stereo not given)
inactive: HCT-15 colon 21.1% | HT29 colon 29.1% | SNB-75 CNS 25.1% | PC-3 prostate 17.8% | SN12C renal 14.1% | TK-10 renal 36.1% | CAKI-1 renal 10.6% | A498 renal 115%
active: SNB-19 CNS 7.79% | U251 CNS 7.11% | SK-MEL-5 melanoma -64.5% | UACC-62 melanoma -41% | LOX IMVI melanoma -4.96% | SK-MEL-28 melanoma 0.772% | SK-MEL-2 melanoma -4.6% | EKVX NSCLC 6.4% | UO-31 renal -5.11% | ACHN renal 5.49% | CCRF-CEM leukemia -7.69% | MOLT-4 leukemia 4.24%

COc1ccc(CCC2NCCc3c(Br)c4c(c(OC)c32)OCO4)cc1 (stereo not given)
active: HCT-15 colon 7.93% | HT29 colon 2.11% | SNB-75 CNS -4.42% | U251 CNS 7.13% | SK-MEL-5 melanoma -17% | UACC-62 melanoma -32.5% | LOX IMVI melanoma -27.5% | SK-MEL-28 melanoma 1.12% | SK-MEL-2 melanoma -16.9% | MOLT-4 leukemia 9.59%
inactive: SNB-19 CNS 12.1% | PC-3 prostate 26.5% | EKVX NSCLC 24.4% | SN12C renal 13.2% | UO-31 renal 21.1% | TK-10 renal 44% | ACHN renal 15.5% | CAKI-1 renal 16.5% | A498 renal 79% | CCRF-CEM leukemia 19.6%

COc1cccc2nc(Nc3cccc(NC(=O)c4ccc(CN5CCN(C)CC5)c(C(F)(F)F)c4)c3)ccc12
active: HCT-15 colon -79.1% | HT29 colon -69.3% | SNB-75 CNS -97.5% | SNB-19 CNS -100% | U251 CNS -73.7% | PC-3 prostate -50.9% | SK-MEL-5 melanoma -100% | UACC-62 melanoma -99.1% | LOX IMVI melanoma -100% | SK-MEL-28 melanoma -100% | SK-MEL-2 melanoma -87.8% | EKVX NSCLC -96.2% | SN12C renal -90.5% | UO-31 renal -88.6% | TK-10 renal -93.1% | ACHN renal -100% | CAKI-1 renal -100% | A498 renal -94.9% | CCRF-CEM leukemia -44.4% | MOLT-4 leukemia -38.5%
